Drawing on PubChem BioAssay (NCI), this text covers growth for 12 molecules.

SMILES strings stand for the structures. Compounds without any hit were thinned out: in the full panel of roughly 83,000, 20% have a hit.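 Interpretation: 100, growth as untreated; towards 0, rising growth inhibition; 0, no net growth; 0 to -100, cell death. Compounds scoring below 10 were considered active.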 Unmarked numbers belong to inactive results. Active and inactive are the calls of the source.

What all share (experiment): NCI-60 one-dose screen, 48 h (100 = growth as untreated, 0 = no growth, -100 = all killed)
Common to all, as to settings: 10 µM

For assay [1], the system named is BT-549 breast.
The test system of assay [2] is MDA-MB-435 melanoma.
The test system of assay [3] is SW-620 colon.
Assay [4] concerns MCF7 breast.
The test system of assay [5] is HCT-116 colon.
Assay [6] has as its system HCC-2998 colon.
The test system of assay [7] is KM12 colon.

As for `O=C(Nc1cccc(Cl)c1)Nc1cc2ncncc2cc1OCc1cccc(F)c1`, the growth is 44.8% in assay [1]; 0.458% (active) in assay [2]; 23.9% in assay [3]; 6.04% (active) in assay [4]; 8.63% (active) in assay [5]; 35.7% in assay [6]. Moreover, the growth in assay [7] was 9.08% (active).

With `CCCCNC(=O)Oc1ccc(/C(=C(\C)c2ccc(OC)cc2)c2ccc(OCCN3CCCCC3)cc2)cc1`, the growth in assay [1] was 52%; in assay [2], 59.8%; in assay [3] it was 40.5%; in assay [4] it was 24.2%; in assay [5], 29.4%; in assay [6], 72.8%. The growth in assay [7] was 45.4%.

Consider `O=C(Nc1cccc(Cl)c1)OCC(COC(=O)Nc1cccc(Cl)c1)(COC(=O)Nc1cccc(Cl)c1)[N+](=O)[O-]`, for which the growth is 50.8% in assay [1]; 39.9% in assay [2]; 45.6% in assay [3]; 21.1% in assay [4]; 16.3% in assay [5]; 36.9% in assay [6]. Also, the growth in assay [7] was 23.8%.

In the case of `Oc1ccc(Cn2cc3c(c2-c2ccccc2)CCc2cnoc2-3)cc1`, the growth in assay [1] is 101%; in assay [2] it was 72.7%; in assay [3], 98%; in assay [4], 105%; in assay [5], 92.7%; in assay [6], 102%. In assay [7], the growth is 91.5%.

On to `Cc1cccc2c(Nc3ccc(NS(C)(=O)=O)cc3)c3ccc([N+](=O)[O-])cc3nc12`, for which the growth was 29.1% in assay [1]; 33.2% in assay [2]; -43.5% (active) in assay [3]; 0.147% (active) in assay [4]; 5.63% (active) in assay [5]; -30.6% (active) in assay [6]. Moreover, the growth in assay [7] is -46.6% (active).

With `COc1ccc(C2=Cc3ccc(OC(C)=O)cc3OC2)cc1`, the growth was 97.5% in assay [1]; 91.9% in assay [2]; 101% in assay [3]; 101% in assay [4]; 104% in assay [5]; 95% in assay [6]. Moreover, in assay [7], the growth was 88.9%.

Turning to `CC(C)c1[nH]nc2c(NCc3ccc(-c4ccccn4)cc3)nc(SCCN)nc12`, the growth in assay [1] is -32% (active); in assay [2], -39.6% (active); in assay [3] it was 5.99% (active); in assay [4] it was 1.59% (active); in assay [5], 5.28% (active); in assay [6], -22.9% (active). The growth in assay [7] was 5.47% (active).

Turning to `O=NN(CCCl)C(=O)Nc1ccc(NC(=O)N(CCCl)N=O)cc1`, the growth in assay [1] was 85.2%; in assay [2], 90.3%; in assay [3], 66.1%; in assay [4], 86.4%; in assay [5], 100%; in assay [7], 103%.

Turning to `CCOc1cc(Br)c(C(C)NC(=O)c2cccc(OC)c2)cc1OCC` (stereo not drawn), the growth is 87% in assay [1]; 6.36% (active) in assay [2]; 85.7% in assay [3]; 64.4% in assay [4]; 56.2% in assay [5]; 37.7% in assay [6]. In addition, in assay [7], the growth is 84.1%.

For `O=C(Nc1cccc([N+](=O)[O-])c1)NN1CCCCCC1`, the growth was 107% in assay [1]; 102% in assay [2]; 95.9% in assay [3]; 100% in assay [4]; 94.3% in assay [5]; 94.8% in assay [6]. Further, the growth in assay [7] is 98.7%.

As to `C[C@@H]1N=C(c2ccc(Br)cc2)Nc2nc3ccccn3c2C1=O`, the growth in assay [1] is 49.3%; in assay [2] it was -13% (active); in assay [3] it was 38%; in assay [4] it was 20.9%; in assay [5], 29.2%; in assay [6] it was 69%. The growth in assay [7] was 29.6%.

Consider `CCNC1(NC#N)CCCCC1`, for which the growth is 110% in assay [1]; 97.7% in assay [2]; 104% in assay [3]; 104% in assay [4]; 103% in assay [5]; 96.2% in assay [6]. Also, the growth in assay [7] is 105%.
